LASV entry inh = blocks Lassa virus binding to or entry into cells; Lassa virus pseudotype entry inhibition, cell reporter; Potency, µM (titrated, usually from 37.9 µM), most hits filed as inhibitors; hit rate 1.2% among 300,000; calls by dose curve; tested in HEK293 cells; note: nearly all actives have a fitted effect of over 50% in size
HCMV antiviral = inhibitors of human cytomegalovirus; HFF cells, HCMV-luciferase reporter, 72 h; active compounds read low; activity change, negative = inhibition, % at 57.5 µM; hit rate 4.5% among 410,000; in the data active = activity change below about -60%; inconclusive = no clear call, values can overlap the other calls; inactive = above about -39%
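HFF cells seeded 16 h at 37C, treated with compounds, infected with luciferase-reporter HCMV at MOI 1 PFU/cell; luciferase read at 72 h post infection, normalized to buffer-only and Salinomycin controls.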
SARS PLP yeast = inhibitors of SARS-CoV papain-like protease in yeast; S. cerevisiae expressing SARS-CoV PLpro, growth rescue; Potency, µM (series often up to 32.9 µM), most hits filed as activators; hit rate 0.19% among 330,000; calls by dose curve; note: nearly all actives have a fitted effect of over 55% in size
HCV inhibitor = blocks hepatitis C virus; AID 651820; hit rate 3.4% among 340,000; Potency, µM (top dose mostly 41.8 µM), hits mostly inhibitors; Huh7.5.1 HCVcc-Cre infection, luciferase reporter, 44 h; active = well fitted inhibition curve with a large enough effect; inconclusive = small, poorly fitted or top-dose-only effect, or another doubt; inactive = no such curve, though single readings can be large or run the other way
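Antiviral activity was scored by luciferase reporter output from cells infected with HCVcc-Cre (~0.5 moi) in presence of compound, 44 h infection period, cells seeded 1,000/well 4 h prior.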
MARV entry inh = inhibitors of Marburg virus binding or cell entry | Marburg virus pseudotyped entry inhibition, cell reporter | Potency, µM (top dose mostly 37.8 µM), most hits filed as inhibitors | hit rate 1.8% among 300,000 | AID 540276; calls by dose curve; tested in HEK293 cells
FMDV inh = blocks foot and mouth disease virus; FMDV antiviral cell-based qHTS; Potency, µM (series often up to 57.9 µM), usual class: inhibitors; hit rate 1.2% among 410,000; calls by dose curve; tested in HEK293T cells; note: read-out not given here; nearly all actives have a fitted effect of over 45% in size
Each line names hits and unclear results; the compound was inactive in the other large screens; ! = not active in a repeat. The list is not random: actives were taken first. Their share in the collection is about 8%.

O=C(CN1C(=O)NC2(CCCC2)C1=O)N1CCN(S(=O)(=O)c2ccccc2)CC1	MARV entry inh inconclusive
O=C(OCc1ccccc1F)c1ccc(-c2nnn(Cc3ccccc3)n2)cc1	none (no result: SARS PLP yeast, HCV inhibitor)
CCn1c(=O)c2ccccc2n(Cc2ccc([N+](=O)[O-])cc2)c1=O	none (no result: LASV entry inh, MARV entry inh)
O=C(Nc1nccs1)c1ccc(-c2ccc(F)c(Cl)c2)o1	HCV inhibitor 22.4µM (no result: LASV entry inh, MARV entry inh)
CCOc1cc(/C=C2\CN(CC)C/C(=C\c3ccc(O)c(OCC)c3)C2=O)ccc1O	LASV entry inh 5µM, HCMV antiviral -101, HCV inhibitor 4.5µM, MARV entry inh 4.5µM, FMDV inh 10µM
Cc1ccccc1OC[C@H](O)Cn1c(N2CCN(c3ccccc3)CC2)nc2c1c(=O)[nH]c(=O)n2C	none (no result: LASV entry inh, HCMV antiviral, SARS PLP yeast, HCV inhibitor, FMDV inh)
COc1ccc(NS(=O)(=O)c2cc(NC(=O)c3ccco3)ccc2N2CCCCC2)cc1	LASV entry inh inconclusive, HCMV antiviral -76, HCV inhibitor inconclusive, MARV entry inh 14µM
CCc1ccc(-n2nc3cc(C)c(N)cc3n2)cc1	none (no result: LASV entry inh, MARV entry inh)
O=C(Cn1cnc2cc([N+](=O)[O-])ccc2c1=O)Nc1cccc(S(=O)(=O)N2CCCCC2)c1	HCMV antiviral inconclusive, HCV inhibitor 5.6µM, FMDV inh inconclusive (no result: LASV entry inh, SARS PLP yeast, MARV entry inh)
O=C(Nc1ccc(Cl)cc1)Nc1cc([N+](=O)[O-])ccc1F	HCMV antiviral -79
Cn1cc(S(=O)(=O)N2CCc3ccccc32)cc1C(=O)Nc1ccc(C(F)(F)F)cc1	none (no result: SARS PLP yeast, HCV inhibitor, MARV entry inh)
C[C@H](NC(=O)[C@H]1N2C(=O)c3ccccc3C2SC1(C)C)C(=O)N1CCC[C@H]1CO (some centres undefined)	none (no result: LASV entry inh, MARV entry inh)
CC(=O)N(C)c1ccc(N=Cc2cc3c(cc2[N+](=O)[O-])OCO3)cc1	none (no result: SARS PLP yeast)
Cc1cc(C(=O)CSc2nc(N)cc(N)n2)c(C)n1CCc1ccc(F)cc1	LASV entry inh inconclusive, HCMV antiviral inconclusive, HCV inhibitor inconclusive, MARV entry inh inconclusive, FMDV inh 25µM
CN(c1ccc(OCC(=O)N2CCCC2)cc1)S(=O)(=O)c1ccc(Cl)cc1	none (no result: LASV entry inh, MARV entry inh)
Cc1cccc(N2CCN(C(=O)Cn3c(C)c4cnn(-c5ccccc5)c(=O)c4c3C)CC2)c1C	LASV entry inh inconclusive, HCMV antiviral -81.3, FMDV inh 28.2µM (no result: SARS PLP yeast, HCV inhibitor)
COc1ccc([C@@H]2C(C#N)=C(C)NC3=C2C(=O)c2ccccc23)cc1	none (no result: LASV entry inh, HCMV antiviral, SARS PLP yeast, HCV inhibitor, FMDV inh)
CCC(C)S(=O)(=O)c1oc(-c2cccs2)nc1S(=O)(=O)c1ccccc1 (centres undefined)	LASV entry inh inconclusive, HCMV antiviral -102, MARV entry inh inconclusive, FMDV inh 28µM (no result: SARS PLP yeast, HCV inhibitor)
Cn1c(C(=O)NCc2ccccc2Cl)cc2sc(Cl)cc21	HCMV antiviral -62, MARV entry inh 3.2µM (no result: LASV entry inh, SARS PLP yeast, HCV inhibitor)
Cc1cc(C(=O)Nc2cccc(C)c2C)n(-c2ccccc2)n1	LASV entry inh inconclusive, HCMV antiviral -88.0
C=CCn1c(=O)c(C(=O)NCc2ccc(Cl)cc2)c(O)c2ccccc21	HCMV antiviral -65.9 (no result: LASV entry inh, MARV entry inh)
CCOC(=O)c1nn(-c2ccc(C)c(C)c2)c(=O)c2c(N)scc12	HCV inhibitor 6.31µM
O=C(c1cnccn1)N1CCc2ccccc21	none
O=c1c2sc(-c3ccccc3)cc2nc2n1CCC2	LASV entry inh inconclusive, MARV entry inh 4.5µM
COc1ccc(NS(=O)(=O)c2cc(NC(=O)C3CC3)ccc2N2CCOCC2)cc1	LASV entry inh inconclusive, HCMV antiviral inconclusive
CCc1ccc(NC(=O)C(=O)NCC(c2cccnc2)N2CCN(Cc3ccccc3)CC2)cc1 (centres undefined)	FMDV inh inconclusive (no result: SARS PLP yeast, HCV inhibitor, MARV entry inh)
Cc1cccc(-c2nc3cc(NC(=O)C4CCCO4)ccc3o2)c1 (centres undefined)	LASV entry inh 7.9µM, MARV entry inh 7.1µM
COc1cc2c(c(OC)c1OC)-c1ccc(O)c(=O)cc1[C@@H](N)CC2	none (no result: LASV entry inh, MARV entry inh)
CCCC(=O)NC(c1ccco1)c1c(O)ccc2ccccc12 (centres undefined)	HCMV antiviral -83.6, MARV entry inh inconclusive
CC1=C(C(=O)OCc2ccc3c(c2)OCO3)C(c2ccc(O)c([N+](=O)[O-])c2)NC(=O)N1 (centres undefined)	HCMV antiviral inconclusive
